NPR1 antag: Natriuretic polypeptide receptor (hNpr1) antagonism - Primary qHTS | Atrial natriuretic peptide receptor 1 (Homo sapiens), P16066 | HEK293 hNpr1 GloSensor cGMP, ANP-stimulated luminescence | Potency, µM (titrated, usually from 46.3 µM), usual class: inhibitors | hit rate 1.6% among 76,000 | AID 1347048, 2019; calls by dose curve; also: nearly all actives have a fitted effect of over 60% in size
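HEK293 cells stably expressing human Npr1 and cGMP GloSensor pGS-40F, loaded 2 h with 2% GloSensor reagent, given compound 30 min at room temperature. Luminescence read before and 20 min after 0.1 nM hNppA.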
Luciferase inh: Firefly luciferase inhibition profiling of diverse chemical library using quantitative high-throughput screening; Luciferin 4-monooxygenase (Photinus pyralis), P08659; purified P. pyralis luciferase, luminescence, biochemical; Potency, µM (titrated, usually from 115 µM), hits mostly inhibitors; hit rate 2.5% among 76,000; AID 1347043, 2019; also: nearly all actives have a fitted effect of over 65% in size
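Luminescence read by CCD imaging after purified firefly luciferase (10nM final) was added to substrate buffer holding 10uM D-luciferin and 10uM ATP, pH 7.5, pre-dosed with compound.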
HEK293 tox: Cytotoxic Profiling in HEK 293 Cell Line of Diverse Libraries Using Quantitative High-Throughput Screening; Potency, µM (titrated, usually from 115 µM), most hits filed as inhibitors; HEK 293 viability, ATP luminescence (CellTiter-Glo), 48-72 h; hit rate 6.6% among 94,000; also: nearly all actives have a fitted effect of over 60% in size
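Viability of HEK 293 cells, plated at 250 cells/well, was judged by cellular ATP after compound treatment for 48 or 72 hr. Luminescence was imaged 10 min after CellTiter-Glo addition at room temperature.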
3T3 cytotox: Cytotoxic Profiling in NIH 3T3 Cell Line of Diverse Libraries Using Quantitative High-Throughput Screening; hit rate 4.3% among 94,000; Potency, µM (top dose mostly 96.7 µM), actives largely listed as inhibitors; NIH 3T3 viability, CellTiter-Glo ATP luminescence, 48-72 h; also: nearly all actives have a fitted effect of over 55% in size
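Cytotoxicity is measured as loss of cellular ATP: NIH 3T3 cells (400/well) are exposed to compound for 48 or 72 hr at 37 °C, then CellTiter-Glo luminescence is imaged after 10 min at room temperature.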
GPT2 inhibitor: Primary qHTS assay for inhibitors of Glutamate pyruvate transaminase 2 (GPT2); Alanine aminotransferase 2 (Homo sapiens), Q8TD30; Recombinant GPT2, coupled pyruvate oxidase/HRP Amplex Red fluorescence; Potency, µM (titrated, usually from 57.7 µM), usual class: inhibitors; hit rate 0.25% among 100,000; also: nearly all actives have a fitted effect of over 60% in size
Target sequence (Q8TD30 whole entry, looked up): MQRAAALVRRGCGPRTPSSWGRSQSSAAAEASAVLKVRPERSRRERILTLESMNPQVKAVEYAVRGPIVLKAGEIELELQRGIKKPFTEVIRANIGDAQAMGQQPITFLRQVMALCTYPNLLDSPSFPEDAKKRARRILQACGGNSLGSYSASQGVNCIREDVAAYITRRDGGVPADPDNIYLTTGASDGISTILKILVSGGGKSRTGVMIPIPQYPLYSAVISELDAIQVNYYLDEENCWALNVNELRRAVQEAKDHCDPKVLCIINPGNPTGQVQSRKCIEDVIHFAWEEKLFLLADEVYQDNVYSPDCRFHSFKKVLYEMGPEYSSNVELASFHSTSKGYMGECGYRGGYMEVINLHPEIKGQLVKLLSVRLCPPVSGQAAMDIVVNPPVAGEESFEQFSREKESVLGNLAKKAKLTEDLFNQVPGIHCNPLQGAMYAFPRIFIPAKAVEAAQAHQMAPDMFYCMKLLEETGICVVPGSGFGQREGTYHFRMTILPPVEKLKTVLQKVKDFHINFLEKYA
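GPT2 10ng/uL, a-KG 250uM, L-Ala 2mM, HEPES pH7.5 + 0.0001% Tween; 30 min RT. Then Amplex mix (PO/HRP/ThPP), 30 min RT dark, fluorescence. AOA 50uM used as positive control.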
Each line names hits and unclear results; the compound was inactive in the other large screens; ! = a repeat was not active. The list is not random: actives were taken first. Their share in the collection is about 10%. Unless noted, calls follow the shape of the dose curve; as a rule, active = well fitted curve in the direction sought with a large enough effect; inconclusive = small, poorly fitted or top-dose-only effect, or another doubt; inactive = no such curve, though single readings can be large; an effect the other way counts as inactive or inconclusive.

COc1ccccc1Nc1cnc2ccc(-c3ccccc3OC)nn12	HEK293 tox inconclusive, 3T3 cytotox inconclusive
Cc1cc(C(=O)NCc2ccncc2)c2c(C3CCNCC3)noc2n1	none (no result: NPR1 antag, Luciferase inh)
CC(=O)Nc1ccc(CN2CCCC(c3nc4ccc(F)cc4c(=O)[nH]3)C2)cc1 (stereo not drawn)	HEK293 tox inconclusive, 3T3 cytotox inconclusive
O=C(c1ccc2nc[nH]c2c1)N1CCCN(c2cc(-c3ccc(Cl)cc3)[nH]n2)CC1	none
Cn1ccc(Nc2nccc3c(=O)cc(-c4cccnc4)oc23)n1	3T3 cytotox 39.8µM
COc1ccc(-c2cnc3n[nH]c(-c4sccc4C)c3n2)cc1OC	HEK293 tox 63µM, 3T3 cytotox inconclusive
Cc1nn2c(c1-c1ccccc1C(C)C)N(C(=O)Cc1ccc3c(c1)OCO3)CCC2	HEK293 tox inconclusive, 3T3 cytotox 40µM
O=C(Nc1ccc(-c2nnc3n2CCCC3)cc1)c1ccco1	none
Cc1ccc(CNC(=O)C2(CCO)CC23CCOCC3)o1 (stereo not drawn)	none
O=C(c1ncccc1O)N1CCCC(CCc2cccc(C(F)(F)F)c2)C1 (stereo not drawn)	HEK293 tox inconclusive, 3T3 cytotox inconclusive
O=C(NC[C@H]1COCc2nc3cc(F)ccc3n21)c1ccc2c(c1)OCO2	Luciferase inh inconclusive, 3T3 cytotox inconclusive
CC1(C)CN(Cc2cn(Cc3ccccc3)nc2-c2cc3ccccc3o2)CCO1	HEK293 tox inconclusive, 3T3 cytotox inconclusive, GPT2 inhibitor inconclusive
COc1ccccc1Nc1ccnc(N2CCC(NC(=O)Cc3cccc(Cl)c3)CC2)n1	HEK293 tox inconclusive, 3T3 cytotox 32µM (no result: NPR1 antag, Luciferase inh)
COc1ccc(CNC(=O)[C@@H]2Cc3nc[nH]c3CN2Cc2ccc(C(=O)O)cc2)cc1	none
Cc1cc(C)n(CCC(=O)N2c3ccccc3CC2c2noc(C3CCOCC3)n2)n1 (stereo not drawn)	Luciferase inh 25.1µM, HEK293 tox inconclusive, 3T3 cytotox inconclusive
COCCn1cnc2ccc(-c3cccc(O)c3)nc2c1=O	3T3 cytotox 22µM
O=C1OC2(CN1CCOc1ccccc1)CN(C(=O)c1ccc(Oc3ccccc3)cc1)C2	NPR1 antag inconclusive, HEK293 tox inconclusive, 3T3 cytotox inconclusive
Cc1cccc(CN2CCNc3cc(Nc4cccnc4)ncc3C2)c1	HEK293 tox inconclusive, 3T3 cytotox inconclusive
O=C(CN1C(=O)C(c2ccccc2)=NC12CCCCC2)NCc1ccccc1	HEK293 tox 45µM, 3T3 cytotox inconclusive
CC(C)C[C@@H]1N[C@H](C(=O)N2CCOCC2)Cc2cn(Cc3ccccn3)c3cccc1c23	HEK293 tox 100µM, 3T3 cytotox inconclusive
CN(Cc1cccc(C(F)(F)F)c1)S(=O)(=O)c1cccs1	HEK293 tox 89.1µM, 3T3 cytotox inconclusive
Cc1ccc(C2Cn3cnc(C(=O)N4CCC(C(=O)NCc5cccc(F)c5)CC4)c3CO2)cc1 (stereo not drawn)	Luciferase inh 50µM
CC1=NS(=O)(=O)N(C)C=C1C(=O)OCc1nc(-c2cccc(F)c2)no1	NPR1 antag inconclusive, HEK293 tox inconclusive
Cn1ncc2c(C(=O)NCC(F)F)cc(-c3cccc(C(F)(F)F)c3)nc21	none (no result: NPR1 antag, Luciferase inh, GPT2 inhibitor)
COC1CN(c2ccc(C)cc2)C12CCN(C(=O)c1cccnc1)CC2 (stereo not drawn)	none (no result: NPR1 antag, Luciferase inh)
CC(C)(Oc1nn(CCOc2ccccc2)c2ccccc12)C(=O)NCC1CCOCC1	HEK293 tox inconclusive, 3T3 cytotox inconclusive
COCCCn1c(=O)c(C(=O)N2CCN(C(=O)C3CCCC3)CC2)nc2cccnc21	none (no result: NPR1 antag, Luciferase inh)
Cc1ccccc1-c1cnc2[nH]cc(CC(=O)NCCN(C)C)c2c1	HEK293 tox 40µM, 3T3 cytotox inconclusive
CCCCc1ccc(NC(=O)CN2C(=O)NC(c3ccc(C)cc3)C3=C2COC3=O)cc1 (stereo not drawn)	HEK293 tox 45µM, 3T3 cytotox inconclusive
CN(C)c1ccc(CN2CC[C@H](c3nc4ccc(C#N)cc4[nH]3)C2)cc1	HEK293 tox inconclusive, 3T3 cytotox inconclusive
COCC(=O)N[C@H]1C[C@@H](Cc2cc(CN(C)c3ccccc3)on2)C1(C)C	HEK293 tox 45µM, 3T3 cytotox inconclusive, GPT2 inhibitor inconclusive
Cc1nc(-c2cccc(Cl)c2)n(CC(=O)Nc2ccccc2)c(=O)c1CCO	HEK293 tox 44.7µM, 3T3 cytotox inconclusive
O=C(NC1CCN(c2cc(-c3ccc(F)cc3)[nH]n2)CC1)c1ccc2[nH]ccc2c1	HEK293 tox inconclusive, 3T3 cytotox 25.1µM
Cc1noc2c(Nc3ccc(C(N)=O)cc3)cc(-c3cccnc3)nc12	3T3 cytotox 20µM
O=C([C@@H]1C[C@H](F)CN1S(=O)(=O)Cc1ccc(Cl)cc1)N1CCc2ccccc2C1	NPR1 antag inconclusive, HEK293 tox inconclusive, 3T3 cytotox 15.8µM
CN(C)C[C@@H]1CN(C2CCOCC2)C[C@H]1NC(=O)c1ccc(F)c(Cl)c1	HEK293 tox 79.4µM, 3T3 cytotox inconclusive
COc1ccc(-c2cccc(C(=O)NCC3CC3)c2)nn1	3T3 cytotox inconclusive (no result: NPR1 antag, Luciferase inh, GPT2 inhibitor)
Cc1ccc2nc(C3CCN(Cc4ccc(-c5cccs5)cc4)CC3)[nH]c(=O)c2c1	HEK293 tox 35µM!, 3T3 cytotox inconclusive
COc1ccc(-c2nccn3cc(C(=O)NCCc4cccnc4)nc23)cc1	none
CCN1CCN(CC(O)COc2cccc(CNC3(c4ccccc4)CC3)c2)CC1 (stereo not drawn)	HEK293 tox 31.6µM, 3T3 cytotox inconclusive
O=C(NCCc1ccccc1)[C@@H]1CCCN1c1nccc(Nc2ccccc2Cl)n1	HEK293 tox inconclusive, 3T3 cytotox inconclusive (no result: NPR1 antag, Luciferase inh)
COc1ncccc1CN1CC[C@@H]2OCC(=O)N(c3ccccc3)[C@H]2CC1	HEK293 tox inconclusive
NC1CC(c2cc(N3CCC(OCc4ccccc4)CC3)ncn2)C1 (stereo not drawn)	HEK293 tox inconclusive, 3T3 cytotox inconclusive

Compound activity deposited in PubChem BioAssay by National Center for Advancing Translational Sciences (NCATS).
